# Sfp PPTase inh = inhibitors of Bacillus subtilis Sfp phosphopantetheinyl transferase | Q9F4F7 | Biochemical Sfp PPTase activity, qHTS | Potency, µM, most hits filed as inhibitors | hit rate 3.5% among 310,000 | AID 1490;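 note: the enzyme is Sfp with the accession as filed and its product quenches rhodamine fluorescence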
#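 Reaction rates are the 30-min fluorescence difference (ex 525, em 598 nm) in wells containing 15 nM Sfp, 5 uM rhodamine-CoA and 12.5 uM BHQ-2-YbbR at pH 7.6 with 10 mM MgCl2.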
# BAZ2B block = BAZ2B (human) inhibition; Potency, µM (titrated, usually from 114 µM), most hits filed as inhibitors; Q9UIF8; hit rate 4.4% among 360,000; AlphaScreen BAZ2B-H3K14Ac peptide displacement; note: nearly all actives have a fitted effect of over 60% in size
#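 AlphaScreen luminescence quantifies BAZ2B engagement of H3K14Ac peptide; the protein and biotinylated peptide are both at 50 nM final, buffer PBS pH 7.4 with 0.01% Tween-20, all steps at room temperature.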
# G9a inh = G9a (human) methyltransferase inhibition; Q96KQ7; G9a H3K9 monomethylation, AlphaScreen, 2 h; Potency, µM (highest dose often 102 µM), actives largely listed as inhibitors; hit rate 8.8% among 350,000; AID 504332; note: nearly all actives have a fitted effect of over 75% in size
# Target sequence (Q96KQ7 913-1193 limits assumed): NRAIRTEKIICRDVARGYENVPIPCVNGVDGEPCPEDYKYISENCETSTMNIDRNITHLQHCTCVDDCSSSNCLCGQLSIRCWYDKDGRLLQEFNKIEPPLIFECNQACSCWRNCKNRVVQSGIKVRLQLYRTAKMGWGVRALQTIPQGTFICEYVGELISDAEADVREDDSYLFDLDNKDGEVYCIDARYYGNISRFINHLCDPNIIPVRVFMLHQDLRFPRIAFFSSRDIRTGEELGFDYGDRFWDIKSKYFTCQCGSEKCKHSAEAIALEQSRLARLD
#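 Enzyme 20 nM + cpd, 15 min RT; add b-H3K9 pep 500 nM / SAM 20 uM; 2 h RT; anti-H3K9me1 Ab 0.5 ug/mL + SA donor / anti-rabbit acceptor beads 20 ug/mL each, 10 min; AlphaScreen read.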
# JMJD2A Tudor = inhibitors of human JMJD2A Tudor domain; AlphaScreen JMJD2A-Tudor / H3K4me3 peptide binding; O75164; hit rate 4.4% among 390,000; Potency, µM (titrated, usually from 114 µM), usual class: inhibitors; AID 504339; note: nearly all actives have a fitted effect of over 50% in size
# HP1b chromo inh = HP1-beta chromodomain-methylated histone interaction inhibition; P83916; AID 540317; AlphaScreen HP1-beta / biotin-H3K9me3 peptide binding; Potency, µM (top dose mostly 114 µM), actives largely listed as inhibitors; hit rate 0.56% among 390,000; note: nearly all actives have a fitted effect of over 70% in size
# Target sequence (P83916 whole entry, looked up): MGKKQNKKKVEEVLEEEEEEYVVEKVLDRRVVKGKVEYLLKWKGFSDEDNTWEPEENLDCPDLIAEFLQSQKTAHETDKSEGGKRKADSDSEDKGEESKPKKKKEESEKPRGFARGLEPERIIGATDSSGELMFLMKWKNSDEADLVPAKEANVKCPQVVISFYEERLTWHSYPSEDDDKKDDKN
#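 AlphaScreen: HP1-beta (50 nM) preformed 30 min with biotin-H3(1-18)K9me3 peptide (50 nM) in PBS pH 7.4, 0.01% Tween-20. Compound added for 30 min at RT, then streptavidin donor/nickel chelate acceptor beads (10 ug/mL) for 30 min.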
# TDP1 block = TDP1 (human) enzyme inhibition; Potency, µM (series often up to 130 µM), usual class: inhibitors; Q9NUW8; recombinant TDP1, AlphaScreen DNA substrate cleavage; AID 485290; hit rate 0.28% among 350,000; note: nearly all actives have a fitted effect of over 40% in size
#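 Compounds were preincubated with Tdp1 (1 nM final) for 15 min at room temperature before substrate (15 nM final) started a 5 min reaction; beads (10 ug/ml final) were then added for 10 min before AlphaScreen detection.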
# A number is an active result; . = inactive; ? = inconclusive; / = no result shown; ! = not confirmed by another sample; [ ] = remark or other dose. The list is not random: actives were taken first. Their share in the collection is about 12%. Calls come from the whole dose curve; as a rule, active = well fitted curve in the direction sought with a large enough effect; inconclusive = small, poorly fitted or top-dose-only effect, or another doubt; inactive = no such curve, though single readings can be large; an effect the other way counts as inactive or inconclusive.
SMILES,Sfp PPTase inh,BAZ2B block,G9a inh,JMJD2A Tudor,HP1b chromo inh,TDP1 block
O=C(Nc1ncnc2sc3c(c12)CCCCC3)c1ccco1,.,.,.[12.7 µM],.,.,.
CC(=O)N1C2=CCCC3CCCCC23c2ccccc21 (stereo not given),/,/,/,.,.,/
Clc1ccc(C(Cn2ccnc2)OCc2c(Cl)cccc2Cl)c(Cl)c1 (stereo not given),/,32µM,7.9µM,?,.,/
CN(C(=O)/C=C/c1ccccc1)C1CCCCC1,/,/,/,.,.,/
Cc1ccc2nc(CSc3nnc(-c4ccncc4)n3C)cc(=O)n2c1,.,.,40µM,.,.,.
COc1ccc(C2CC(c3cccs3)=NN2c2nc(-c3ccccc3)cs2)cc1OC (stereo not given),44.7µM,.,?,.,.,.
COc1ccc(OC)c(C2/C(=C(/O)c3cnn(-c4ccccc4)c3C)C(=O)C(=O)N2CCN(C)C)c1 (stereo not given),.,50.1µM,?,.,.,.
N#Cc1ccccc1-c1nc(NCCN2CCOCC2)c2ccccc2n1,.,/,.[0.501 µM],/,/,/
CCOC(=O)c1[nH]c2cc(OC)c(OC)cc2c1NC(=O)CN1CCN(c2ccc(OC)cc2)C(C)C1 (stereo not given),.,44.7µM,22.4µM,/,/,.
O=C1CSC(=S)N1N=C1CCCCCC1,18µM,.,?,.,.,.
CCCC(=O)Oc1ccc(-c2nccc(C(OC)OC)n2)cc1,.,.,.,.,.,.
O=C1CCCC(O)=C1C(C#Cc1ccccc1)C1=C(O)CCCC1=O,.,.,0.89µM,16µM,?,.
COC(=O)CCCC1=CC2=C(c3ccccc3)C(=O)C(C)(OC(=O)C3CCCC3)C(=O)C2=CN1Cc1ccco1 (stereo not given),56µM!,71µM,.[12.7 µM],?,.,.[12.3 µM]
COc1ccc(C(=O)NCC(c2ccccc2)N2CCCC2)cc1S(=O)(=O)N1CCOCC1 (stereo not given),/,.,.[12.7 µM],.,.,.
N#C/C(=C\c1cccs1)C(=O)c1ccccc1Cl,28µM,?,40µM,.,.,.
COc1ccc(NC(=S)Nc2ccccc2C(F)(F)F)cc1,.,.,.,.,.,.
CC(=O)N/N=C/c1cc(C(C)(C)C)cc(/C=N/NC(C)=O)c1O,.,.,.[12.7 µM],.,.,.
CCNc1nc(NCC)n2c(SCc3nc4ccccc4c(=O)[nH]3)nnc2n1,.,.,.[12.7 µM],.,.,.
CC(C)n1cc(/C=C2\NC(=O)N(c3cccc(Cl)c3)C2=O)c2ccccc21,.,.,?,.,.,.
Cc1nnc2ccc(-c3ccc(NC(=O)c4ccc(Cl)nc4)cc3)nn12,.,.,79.4µM,/,/,/
CCc1cccc(C)c1NC(=O)c1ccc2c(c1)CCN2S(C)(=O)=O,.,.,.,.,.,/
N/C(=N\OCc1ccc([N+](=O)[O-])cc1)c1ccncc1,.,?,?,.,.,.
CCc1nnc(NC(=O)CSc2nnc(COc3cccc(C)c3)o2)s1,?,.,?,.,.,.
CCN1C(=O)[C@H]2[C@@H](c3ccc(-c4ccccc4)c(OC)c3)N[C@@](CC(C)C)(C(=O)OC)[C@H]2C1=O,/,/,/,.,.,.
O=[N+]([O-])c1ccccc1OCC(O)CN1CCN(CC(O)COc2ccccc2[N+](=O)[O-])CC1 (stereo not given),.,.,/,.,.,/
SMILES,Sfp PPTase inh,BAZ2B block,G9a inh,JMJD2A Tudor,HP1b chromo inh,TDP1 block
COc1ccc(C2=C(C)C(N3CCC(C(=O)Nc4ccc(F)cc4C)CC3)=NS2(=O)=O)cc1,/,.,.,.,.,.
CC(Sc1nc2c(c(=O)[nH]1)CCCC2)C(=O)Nc1ccc(S(N)(=O)=O)cc1 (stereo not given),.,.,.,.,.,.
Fc1ccc(CN(C2=NCCN2)c2c(Cl)cccc2Cl)cc1,/,/,.,/,/,.
CN(C(=O)CSc1nc(N)cc(N)n1)C1CCS(=O)(=O)C1 (stereo not given),.,.,?,.,.,.
Cc1cc(=O)[nH]c(SCc2ccccc2)n1,.,.,/,.,.,/
COc1ccccc1N1CCN(CC(=O)c2ccc(F)cc2)CC1,39.8µM,56.2µM,/,14.1µM,?,.
Cc1ccc(-n2c(=O)cc(N3CCN(C(=O)c4ccco4)CC3)[nH]c2=O)cc1,.,.,44.7µM,.,.,.
COC(=O)c1cc(S(=O)(=O)N2CCCCCC2)c[nH]1,.,.,.,.,.,/
CC(C)c1ccc(-c2noc(SCC(=O)N3CCCCC3C)n2)cc1 (stereo not given),/,.,.,.,.,.
Cc1nc2cc(N3CCOCC3)c(NC(=O)C3CC3)cc2c(=O)n1Cc1ccccc1,.,?,50µM,?,.,.
CCOC(=O)/C(=N\Nc1ccccc1Cl)N(C)C1CCCCC1,.,.,10µM,.,.,.
COC(=O)C1=C(O)/C(=C\c2cc(C)n(-c3ccccc3F)c2C)N=C1C,.,56.2µM,?,.,.,.
COc1ccc(OC)c(NC(=O)c2nnn(CC(=O)Nc3ccc4c(c3)OCO4)c2N)c1,.,?,.,.,.,/
O=C1C=C(c2ccc3c(c2)OCO3)C[C@@H](c2ccc(Cl)cc2)C1,/,.,.[0.501 µM],.,.,.
NC(=O)[C@@H]1CCCNc2c(I)cc([N+](=O)[O-])cc2C(=O)N[C@@H](Cc2ccccc2)C(=O)N[C@@H](Cc2cnc[nH]2)C(=O)N1,.,50µM,8.9µM,?,.,.
CSCCC(NC(=O)COc1ccccc1)C(=O)N1CCN(c2ccccc2O)CC1 (stereo not given),/,.,.,.,.,/
COc1cc(C(=O)NCC(c2ccccc2)N(C)C)ccc1OCC(=O)N1CCOCC1 (stereo not given),.,.,.,.,.,.
COc1ccc(S(=O)(=O)N/N=C(/C)c2ccncc2)c(OC)c1,.,.,25µM,.,.,.
CCOc1ccc(N2CC(NC(=O)c3ccc(S(=O)(=O)N4CCCC4)cc3)CC2=O)cc1 (stereo not given),/,.,.,.,.,.
CCC1=NN(C(=O)c2ccc(Cl)cc2)C(O)(c2ccccc2)C1 (stereo not given),.,50.1µM,/,.,.,.
CCOC(=O)Nc1sc(=S)n(C)c1C,15.8µM,.,12.6µM,.,.,.
O=C(NC1CCC(=O)N(CCOc2ccccc2)CC1)OCc1ccccc1 (stereo not given),.,.,.,.,.,/
Cc1cccc(OCc2n[nH]c(=S)n2Cc2ccccc2)c1,.,.,17.8µM,?,.,.
Cc1ccc(C(=O)Nc2sc3c(c2C#N)CCCCC3)cc1C,?,.,.,.,.,.
COc1ccc(NCC(=O)N/N=C/C(C)c2ccccc2)cc1 (stereo not given),.,?,28µM,?,.,.
CN(/N=C/C=C/c1ccccc1)c1cc(=O)n(C)c(=O)[nH]1,?,.,.,?,.,.
C=CCN(c1ccccc1)S(=O)(=O)c1cccc(C(=O)NC2CCN(Cc3ccccc3)CC2)c1,/,.,50µM,.,.,.[0.505 µM]
COc1ccc(Cl)cc1NC(=O)N1CCN(c2ccccc2OC)CC1,.,.,.,.,.,.
CC(=O)c1ccc(N2CCN(S(=O)(=O)c3ccc4c(c3)CC(=O)N4)CC2)cc1,.,.,/,.,.,/
